PubChem BioAssay AID1159580 (chemical genetic matrix, 2015)
Hit rate of the full screen: of about 5,500 compounds, about 2,000 (36%) were called active. Roughly 18% stayed inconclusive and do not appear here. The list shows a part of the results. A number with no mark means an inactive call. Cut-off read from the data, not from the text of the source: active = normalized growth mostly below about 0.91 (no sharp cut-off); inconclusive = no clear call, values can overlap the other calls; inactive = mostly above about 0.92.

Assay: chemical genetic growth profiling, strain panel (AID 1159580);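 note: tested at 20 µM; growth read once vehicle control cultures reached saturation at 30 °C; 1 = growth at the plate median or of vehicle wells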
Settings: S. cerevisiae deletion strains, growth OD

COc1cc2occ(-c3ccccc3)c(=O)c2c(OC)c1C
normalized growth (locus YAL013W, strain DEP1, stronger effect = lower value): 0.947 | normalized growth (locus YAL021C, strain ccr4, stronger effect = lower value): 0.996 | normalized growth (locus YAL026C, strain drs2, stronger effect = lower value): 0.96 | normalized growth (locus YAL030W, strain snc1, stronger effect = lower value): 0.967 | normalized growth (locus YBL061C, strain skt5, stronger effect = lower value): 0.985 | normalized growth (locus YBR009C, strain hhf1, stronger effect = lower value): 0.978 | normalized growth (locus YBR021W, strain FUR4, stronger effect = lower value): 0.923 | normalized growth (locus YBR023C, strain chs3, stronger effect = lower value): 0.966 | normalized growth (locus YBR171W, strain sec66, stronger effect = lower value): 0.965 | normalized growth (locus YBR229C, strain ROT2, stronger effect = lower value): 0.959 | normalized growth (locus YBR231C, strain swc5, stronger effect = lower value): 0.966 | normalized growth (locus YBR279W, strain paf1, stronger effect = lower value): 0.992 | normalized growth (locus YCL011C, strain gbp2, stronger effect = lower value): 0.973 | normalized growth (locus YCL016C, strain dcc1, stronger effect = lower value): 0.968 | normalized growth (locus YCL029C, strain bik1, stronger effect = lower value): 0.933 | normalized growth (locus YCL061C, strain MRC1, stronger effect = lower value): 0.973 | normalized growth (locus YCL069W, strain vba3, stronger effect = lower value): 0.975 | normalized growth (locus YCR088W, strain abp1, stronger effect = lower value): 0.972 | normalized growth (locus YDL005C, strain med2, stronger effect = lower value): 1.02 | normalized growth (locus YDL035C, strain GPR1, stronger effect = lower value): 0.915 | normalized growth (locus YDL040C, strain nat1, stronger effect = lower value): 0.973 | normalized growth (locus YDL074C, strain BRE1, stronger effect = lower value): 0.817 | normalized growth (locus YDL101C, strain DUN1, stronger effect = lower value): 0.953 | normalized growth (locus YDL134C, strain PPH21, stronger effect = lower value): 0.963 | normalized growth (locus YDL185W, strain tfp1, stronger effect = lower value): 0.945 | normalized growth (locus YDL192W, strain arf1, stronger effect = lower value): 0.903 (active) | normalized growth (locus YDR001C, strain nth1, stronger effect = lower value): 0.967 | normalized growth (locus YDR069C, strain doa4, stronger effect = lower value): 0.995 | normalized growth (locus YDR101C, strain arx1, stronger effect = lower value): 0.934 | normalized growth (locus YDR137W, strain rgp1, stronger effect = lower value): 0.765 (active) | normalized growth (locus YDR150W, strain NUM1, stronger effect = lower value): 0.963 | normalized growth (locus YDR159W, strain sac3, stronger effect = lower value): 0.98 | normalized growth (locus YDR162C, strain NBP2, stronger effect = lower value): 0.875 | normalized growth (locus YDR195W, strain ref2): 1.1 | normalized growth (locus YDR297W, strain sur2, stronger effect = lower value): 0.974 | normalized growth (locus YDR318W, strain mcm21, stronger effect = lower value): 0.891 (active) | normalized growth (locus YDR334W, strain swr1, stronger effect = lower value): 0.968 | normalized growth (locus YDR335W, strain msn5, stronger effect = lower value): 0.991 | normalized growth (locus YDR388W, stronger effect = lower value): 0.935 | normalized growth (locus YDR392W, strain spt3, stronger effect = lower value): 0.707 (active) | normalized growth (locus YDR502C, strain sam2, stronger effect = lower value): 0.919 (active) | normalized growth (locus YEL003W, strain gim4, stronger effect = lower value): 0.978 | normalized growth (locus YEL037C, strain rad23, stronger effect = lower value): 0.977 | normalized growth (locus YEL061C, strain CIN8 (second series), stronger effect = lower value): 0.978 | normalized growth (locus YEL061C, strain CIN8, stronger effect = lower value): 0.968 | normalized growth (locus YER015W, strain faa2, stronger effect = lower value): 0.981 | normalized growth (locus YER016W, strain bim1, stronger effect = lower value): 0.97 | normalized growth (locus YER110C, stronger effect = lower value): 0.938 | normalized growth (locus YER111C, strain swi4, stronger effect = lower value): 1 | normalized growth (locus YER155C, strain BEM2 (second series), stronger effect = lower value): 0.886 | normalized growth (locus YER155C, strain BEM2, stronger effect = lower value): 0.961 | normalized growth (locus YER167W, strain BCK2, stronger effect = lower value): 0.881 (active) | normalized growth (locus YFR010W, strain ubp6, stronger effect = lower value): 0.991 | normalized growth (locus YGL078C, strain dbp3, stronger effect = lower value): 0.975 | normalized growth (locus YGL086W, strain mad1, stronger effect = lower value): 0.901 (active) | normalized growth (locus YGL167C, strain pmr1, stronger effect = lower value): 0.965 | normalized growth (locus YGL173C, strain kem1, stronger effect = lower value): 0.983 | normalized growth (locus YGL227W, strain vid30, stronger effect = lower value): 0.989 | normalized growth (locus YGL240W, strain doc1, stronger effect = lower value): 0.944 | normalized growth (locus YGL248W, strain PDE1, stronger effect = lower value): 0.961 | normalized growth (locus YGL253W, strain hxk2, stronger effect = lower value): 0.971 | normalized growth (locus YGR078C, strain PAC10, stronger effect = lower value): 0.932 | normalized growth (locus YGR135W, strain pre9, stronger effect = lower value): 0.918 | normalized growth (locus YGR229C, strain SMI1, stronger effect = lower value): 0.813 | normalized growth (locus YGR252W, strain gcn5, stronger effect = lower value): 0.707 (active) | normalized growth (locus YHR013C, strain ard1, stronger effect = lower value): 0.976 | normalized growth (locus YHR027C, strain rpn1, stronger effect = lower value): 0.989 | normalized growth (locus YHR030C, strain SLT2, stronger effect = lower value): 0.948 | normalized growth (locus YHR079C, strain IRE1 (second series), stronger effect = lower value): 0.911 (active) | normalized growth (locus YHR094C, strain hxt1, stronger effect = lower value): 0.956 | normalized growth (locus YHR129C, strain ARP1, stronger effect = lower value): 0.949 | normalized growth (locus YHR142W, strain chs7, stronger effect = lower value): 0.917 | normalized growth (locus YHR200W, strain rpn10, stronger effect = lower value): 0.905 (active) | normalized growth (locus YIL066C, strain RNR3, stronger effect = lower value): 0.874 | normalized growth (locus YIL073C, strain SPO22, stronger effect = lower value): 0.818 | normalized growth (locus YIL125W, strain kgd1, stronger effect = lower value): 0.955 | normalized growth (locus YIR030C, strain dcg1, stronger effect = lower value): 0.937 | normalized growth (locus YJL092W, strain hpr5, stronger effect = lower value): 0.977 | normalized growth (locus YJL095W, strain BCK1 (second series), stronger effect = lower value): 0.975 | normalized growth (locus YJL095W, strain BCK1, stronger effect = lower value): 0.847 | normalized growth (locus YJL115W, strain asf1, stronger effect = lower value): 0.998 | normalized growth (locus YJL129C, strain trk1, stronger effect = lower value): 0.891 | normalized growth (locus YJL134W, strain LCB3, stronger effect = lower value): 0.965 | normalized growth (locus YJL154C, strain vps35, stronger effect = lower value): 0.99 | normalized growth (locus YJL164C, strain tpk1, stronger effect = lower value): 0.937 | normalized growth (locus YJL166W, strain qcr8, stronger effect = lower value): 0.975 | normalized growth (locus YJL168C, strain set2, stronger effect = lower value): 0.946 | normalized growth (locus YJL187C, strain SWE1 (second series), stronger effect = lower value): 0.934 | normalized growth (locus YJL187C, strain SWE1, stronger effect = lower value): 0.976
